# Screens as filed in PubChem BioAssay.
# Tb PFK block: inhibitors of T. brucei phosphofructokinase; O15648; T. brucei PFK, ADP-Glo luminescence; Potency, µM (doses to about 57.5 µM), for inactives: at the top dose activity, negative = inhibition, actives largely listed as inhibitors; 330,000 tested, 0.17% active;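 further: potency means the concentration at half of the fitted maximal effect; 0% = uninhibited 1x PFK enzyme wells and -100% = no-enzyme wells; nearly all actives have a fitted effect of over 60% in size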
# Target sequence (O15648 whole entry, looked up): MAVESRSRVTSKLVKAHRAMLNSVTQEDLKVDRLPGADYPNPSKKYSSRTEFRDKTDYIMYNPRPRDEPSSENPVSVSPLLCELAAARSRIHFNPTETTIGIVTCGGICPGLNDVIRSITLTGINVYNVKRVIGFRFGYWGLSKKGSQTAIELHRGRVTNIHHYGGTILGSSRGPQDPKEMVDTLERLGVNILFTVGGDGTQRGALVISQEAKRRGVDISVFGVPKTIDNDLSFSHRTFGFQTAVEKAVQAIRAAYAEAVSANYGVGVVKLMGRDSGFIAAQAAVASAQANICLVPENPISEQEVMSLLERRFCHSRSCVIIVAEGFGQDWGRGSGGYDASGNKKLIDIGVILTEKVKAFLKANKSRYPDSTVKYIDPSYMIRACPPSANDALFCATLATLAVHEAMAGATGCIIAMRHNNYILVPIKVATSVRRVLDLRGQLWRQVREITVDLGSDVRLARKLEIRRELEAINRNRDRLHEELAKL
#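 ADP-Glo luminescence quantified ADP after 45 min at room temperature, with 1.25 nM T. brucei PFK, 0.1 mM ATP and 0.5 mM fructose-6-phosphate in pH 8.0 TEA buffer. qHTS titrations up to 57 µM; curves classified by quality.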
# RXFP1 agonist: activates the human relaxin receptor RXFP1; 370,000 tested, 0.3% active; HEK293T-RXFP1 cAMP TR-FRET, 30 min; response scale: percent of porcine relaxin response, buffer zero; Potency, µM (top dose mostly 57.5 µM), inactives show top-dose activation, actives largely listed as activators; further: potency means the concentration at half of the fitted maximal effect; on the % scale 0 is the no-effect control and ±100 the full control effect; nearly all actives have a fitted effect of over 60% in size
#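 HEK293 cells stably expressing RXFP1, treated 30 min at 37C with compounds plus PDE4 inhibitor Ro 20174; cAMP measured by HTRF TR-FRET. Normalized to buffer and 29 nM porcine relaxin; EC50 by Hill fit.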
# gsp antagonist: antagonists of gsp mutant (McCune-Albright syndrome) | Potency, µM (doses to about 76.9 µM), inactives show top-dose activity change, negative = inhibition, hits mostly inhibitors | AID 624288 | 340,000 tested, 0.4% active | gsp-mutant cells, cAMP HTRF, 30 min; calls by dose curve; cell line not stated here;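 further: intracellular cAMP measured with PDE inhibitor Ro 20-1724 present during compound exposure; potency means the concentration at half of the fitted maximal effect; on the % scale 0 is the no-effect control and ±100 the full control effect; nearly all actives have a fitted effect of over 65% in size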
#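 HTRF cAMP read-out (cAMP-d2 plus anti-cAMP antibody-K in lysis buffer, 30 min RT). Before lysis, cells are exposed to compounds with […] for 30 min at 37C in DPBS containing Ca/Mg, BSA and Tween 20.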
# gsp agonist: activates gsp, the McCune-Albright syndrome mutation; 340,000 tested, 0.13% active; gsp mutant cells, cAMP HTRF, 30 min; Potency, µM (doses to about 76.9 µM), inactives show top-dose activation (cAMP increase), most hits filed as activators; active means well fitted activation curve with a large enough effect; inconclusive means small, poorly fitted or top-dose-only effect, or another doubt; inactive means no such curve, though single readings can be large or run the other way; cell line not stated here;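 further: phosphodiesterase inhibitor Ro 20-1724 added with compounds to block cAMP breakdown; potency means the concentration at half of the fitted maximal effect; nearly all actives have a fitted effect of over 60% in size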
#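 Cells stably selected in G418 were plated at 2000/well, grown 16-24 hr, then given compounds in DMSO with the PDE inhibitor […] (300 uM solution added) for 30 min at 37C; cAMP was read by HTRF.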
# RXFP1 antagonist: RXFP1 (human) relaxin receptor antagonism; HEK293-RXFP1, relaxin-stimulated cAMP HTRF, 30 min; stronger effect = lower value; activity change, negative = inhibition, % at 57.5 µM; Q9HBX9; AID 1259400; 350,000 tested, 0.59% active;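 active means activity change of -60% or lower, but not beyond a set lower limit; inconclusive means change between -60% and -40%, or beyond the set limit; inactive means change above -40%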; further: on the % scale 0 is the no-effect control and ±100 the full control effect
# p53 reactivator: re-activators of mutant p53; 320,000 tested, 0.063% active; H1299 p53-A138V BP100-luciferase reporter, luminescence, 24 h; Potency, µM (top dose mostly 92.2 µM), for the others: top-dose activity change, positive = activation, usual class: activators; further: potency means the concentration at half of the fitted maximal effect; % of control where 0% means no effect; nearly all actives have a fitted effect of over 45% in size
#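 H1299 (p53-null), stable ts p53-A138V + BP100-Luc; 1000 cells/well, Opti-MEM/10% FBS; cpd 4 pt, 1:5; 24 h, 37 deg C, 5% CO2; detection reagent 10 min RT; luminescence.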
# Numbers without * were called inactive; u = inconclusive; x = not tested or not shown; ! = a repeat was not active; [ ] = remark or other dose. An excerpt weighted towards active compounds, which were near 1.1% of everything screened. Unless noted, the call rests on the fitted dose curve; in most records, active means well fitted curve in the direction sought with a large enough effect; inconclusive means small, poorly fitted or top-dose-only effect, or another doubt; inactive means no such curve, though single readings can be large; an effect the other way counts as inactive or inconclusive.
SMILES,Tb PFK block,RXFP1 agonist,gsp antagonist,gsp agonist,RXFP1 antagonist,p53 reactivator
Cc1ccc(-c2nnc(-n3nc(C)cc3C)c3ccccc23)cc1,-3%,-1%,35µM*,2%,-2,-23%
CC(C)Cn1c(-c2ccncc2)n[nH]c1=S,-2%,-1%,-9%,9%[15.4 µM],-9,12%
COc1ccc2sc(N(Cc3cccnc3)C(=O)COc3ccccc3)nc2c1,x,0%,x,x,-24,x
O=C(NNC(=S)Nc1ccccc1)c1cc(-c2cccnc2)nc2ccccc12,0%,2%,-17%,1%[15.4 µM],-61*,0%
CC(=O)N(C1CC(C)C(C#N)(C#N)C1(C#N)C#N)N(C)C (stereo unspecified),0%,2%,11%,4%[15.4 µM],-19,-12%
COc1ccc(O)c(/C=N/NC(=O)c2ccc(OCc3cccc(Br)c3)cc2)c1,3%,-2%,4%,-1%,-19,-2%
O=C(c1ccccc1F)N1c2nc(-c3ccco3)nn2C2(CCCCC2)[C@@H]2CCCC[C@@H]21,x,-1%,x,x,-65*,x
CC(C)(C)c1nc(SCC(=O)c2ccccc2)c2ccccc2n1,1%,-1%,-17%,4%[15.4 µM],-67*,4%
CCOc1cc2[nH]c(=S)n(CCCC(=O)NCc3ccco3)c(=O)c2cc1OCC,13%,1%,11%,29%,u,0%
CC(C)(C)c1csc(SCC(=O)Nc2ccc(Cl)cn2)n1,0%,0%,-20%,26%,-11,5%
COc1ccc(C(=O)Nc2ccc(OCc3ccccc3)cc2)cc1[N+](=O)[O-],2%,3%,-11%,-18%,-1,1%
CS(=O)(=O)c1nc(-c2ccccc2)cc(C(F)(F)F)n1,-28%,1%,18%,0%[15.4 µM],-106*,-41%
Fc1ccc(C2CC(c3ccccc3)Nc3ncnn32)cc1 (stereo unspecified),-8%,0%,11µM*,8%,x,-5%
CCOC(=O)/C(=N\Nc1cc(Cl)ccc1Cl)N1CC(C)OC(C)C1 (stereo unspecified),-5%,0%,2%,u,-11,-1%
CCCCCCSc1nnc(N)s1,5%,0%,5%,-2%[15.4 µM],-2,-1%
COc1ccc2c(c1)CCc1c(C(=O)N3CCCc4ccccc43)noc1-2,-1%,-1%,40µM*,-5%,-20,10%
C[C@H]1c2cccc(O)c2C(O)=C2C(=O)C3(O)C(O)=C(C(N)=O)C(=O)[C@@H](N(C)C)[C@@H]3[C@@H](O)[C@@H]21 (stereo partly specified),-9%,0%,3%,x,x,3%
Cc1cc(C)cc(NC(=O)CCn2c(=S)[nH]c3ccccc3c2=O)c1,-1%,0%,-2%,-4%,-32,3%
CCCn1c2ccccc2c2nnc(SCC(=O)Nc3cccc(C(C)=O)c3)nc21,x,13%,x,x,-20,x
O=C(CCCCCn1c(=O)c2sccc2n(Cc2ccccc2Cl)c1=O)NCc1ccc2c(c1)OCO2,x,32µM*,x,x,-6,x
Cn1c(=O)c2c3c(sc2n2cnnc12)CCC3,3%,5%,17%,16%,0,3%
CCOC(=O)N1CCC(N(C(=O)Nc2ccc(Cl)c(Cl)c2)C(C)CC)CC1 (stereo unspecified),24µM*,2%,u,-8%,18,3%
COC(=O)c1ccc2c(=O)n(CCCN3CCCC3=O)c(=S)[nH]c2c1,-5%,-1%,-11%,u,24,-4%
COc1cccc(C2/C(=C(\O)c3ccc4c(c3)OCCO4)C(=O)C(=O)N2CCCN2CCOCC2)c1OC (stereo unspecified),0%,28%,26%,8.9µM*,17,9%
COc1ccc(OCC(=O)Nc2ccc(S(=O)(=O)Nc3nc(C)cc(C)n3)cc2)cc1,0%,2%,-10%,u,6,-2%
SMILES,Tb PFK block,RXFP1 agonist,gsp antagonist,gsp agonist,RXFP1 antagonist,p53 reactivator
COCCCn1c(C(=O)N2CC(C)OC(C)C2)cc2c(=O)n3cccc(C)c3nc21 (stereo unspecified),8%,22%,13%,u,-9,-5%
CSc1ccccc1NC(=O)COc1ccc(Cl)cc1Cl,-2%,1%,-9%,-40%,15,15%
COc1ccc(CNC(=O)CCCn2nc(C)n3ccnc3c2=O)cc1,1%,u,5%,u,9,10%
CCSc1nnc(-c2ccccc2SC)o1,3%,22µM*,6%,u,2,12%
COc1cccc(C(=O)NCC(=O)N2CCC3(CC2)NCCc2[nH]cnc23)c1,-2%,1%,11%,25%,29,-1%
COc1ccc(/C=C/C(=O)NNC(=O)c2cc(C)oc2C)cc1,4%,3%,5%,-1%[15.4 µM],-62*,3%
CCc1ccc(/C=C2\Oc3c(ccc(O)c3CN3CCN(CCO)CC3)C2=O)cc1,-1%,16%,-5%,-6%,-4,-1%
Cc1noc(NS(=O)(=O)c2ccc(NC(=O)c3nn(-c4ccccc4)ccc3=O)cc2)c1C,1%,u,14%,14µM*,13,-4%
COc1cc(C(=O)Nc2nc(-c3ccc(F)cc3)cs2)ccc1OCC(=O)N1CCOCC1,0%,-2%,35µM*,-8%,-25,0%
Cc1cc(Br)c2[nH]c3c(c2c1)CCCC3=O,-3%,0%,4%,-32%,-3,7%
Cc1ccc(-c2cc(C(F)(F)F)n3ncc(C(=O)O)c3n2)cc1,9%,0%,-13%,-3%,5,12%
O=C(Nc1ccc(N2CCCCC2)cc1)c1ccccn1,-16%,1%,-9%,u,-72*,-10%
O=C(C(Cl)Cl)N1CC2CCC(CC2)C1,x,x,-2%,7%,-4,x
CC(C)c1ccc(S(=O)(=O)N2CCN(CC(=O)Nc3ccccc3C(F)(F)F)CC2)cc1,x,0%,x,x,0,x
Cn1c(=O)c2cc(S(=O)(=O)Nc3cc(C(=O)O)cc(C(=O)O)c3)ccc2n(C)c1=O,2%,22%,11%,u,2,-2%
CN(C)CCCN(C(=O)c1ccc2c(c1)CCCC2)c1nc2c(F)cccc2s1,1%,2%,5%,18%[15.4 µM],-74*,u
O=C(COc1ccc(/C=N/NC(=O)C(=O)N2CCCCC2)cc1)Nc1ccccc1Cl,-2%,-1%,-18%,3%,-73*,8%
Cc1onc(-c2ccccc2Cl)c1C(=O)Oc1ccc(Cl)cc1Cl,x,0%,x,x,-78*,x
O=C(Cn1cc([N+](=O)[O-])cn1)Nc1ccc(Cn2cc(Br)cn2)cc1,27µM*,-1%,8%,-3%,-8,-6%
O=C(NCc1ccccc1)c1ccc2c(=O)n(CCCN3CCCC3=O)c(=S)[nH]c2c1,-1%,2%,-13%,27%,-74*,-3%
